# Data as given in PubChem BioAssay AID504697 (The Scripps Research Institute Molecular Screening Center, 2011).
# Active and inactive are the calls of the source.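 The calls were made as follows: active = EC50 at or below 10 µM; inactive = EC50 above 10 µM.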
# Experiment: fluorescence interference artefacts, compound only, dose response, artefact control for cardiac thin filament activator project, biochemical, no RTF in test wells (AID 504697);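 also: emission near 535 nm under roughly 485 nm excitation as for IANBD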
# Conditions: compound-only fluorescence in RTF assay buffer with Ca2+ (no RTF in test wells), artifact counterscreen
row,SMILES,EC50
1,O=C(O)CCC(=O)Nc1cc(C(F)(F)F)cc(C(F)(F)F)c1,> 71.4 µM (inactive)
2,Cc1ccc(C)c(C(=O)CSc2n[nH]c(C(C)C)n2)c1,> 71.5 µM (inactive)
3,CCN1/C(=C/c2ccc3cc(C)ccc3[n+]2CC)Sc2ccccc21,> 71.4 µM (inactive)
4,C=CCn1c(=O)[nH]c2nc3cc(N=CN(C)C)c(C)cc3nc2c1=O,4.96 µM (active)
5,CC(COC(=O)c1ccccc1)(COC(=O)c1ccccc1)/[N+]([O-])=C/c1ccccc1,> 71.5 µM (inactive)
6,O=[n+]1c2c(n([O-])c3cc(F)c(N4CCCC4)cc31)CCC2,9.61 µM (active)
7,COc1ccc(C(=O)Nc2cc(C(C)=O)c(/C=C/N(C)C)oc2=O)cc1,29.5 µM (inactive)
8,COC(=O)C(=N/Nc1ccccc1C(=O)OC)/C(C)=N/O,> 71.5 µM (inactive)
9,CC(=O)Oc1ccc(NC(=O)Cc2ccccc2)c(C(=O)O)c1,> 71.5 µM (inactive)
10,Cn1ncc2c(O/N=C(\N)c3ccc(C(F)(F)F)cc3)ncnc21,> 71.5 µM (inactive)
11,COc1ccc(CNC(=O)c2sc(=S)n(-c3ccccc3)c2N)cc1,> 71.5 µM (inactive)
12,COc1ccc(CCNC(=O)COC(=O)c2cc(=O)[nH]c3ccccc23)cc1,> 71.5 µM (inactive)
13,Cc1ccc(N=Nc2c(O)n(CN3CCOCC3)c3ccccc23)cc1,> 71.5 µM (inactive)
14,CC(=O)N(C)c1ccc(C(O)(C(F)(F)F)C(F)(F)F)cc1,> 71.5 µM (inactive)
15,CCOc1ccc2ccccc2c1CNCCN1CCOCC1,> 71.5 µM (inactive)
16,CN(C)NC(=O)c1ccc([N+](=O)[O-])s1,> 71.4 µM (inactive)
17,Cc1nnc(N/N=C/c2ccc(O)c([N+](=O)[O-])c2)[nH]c1=O,> 71.5 µM (inactive)
18,N=c1n(Cc2ccccc2)c2ccccc2n1CC(O)c1ccco1 (stereo unspecified),> 71.5 µM (inactive)

row,SMILES,EC50
1,O=[n+]1c2c(n([O-])c3ccccc31)CCC2,> 71.5 µM (inactive)
2,O=C(Cn1cnc2c(cnn2-c2ccccc2)c1=O)Nc1ccc(S(=O)(=O)N2CCOCC2)cc1,> 71.5 µM (inactive)
3,COc1cc(-c2c(-c3ccc4c(c3)OCO4)noc2C)ccc1F,> 71.4 µM (inactive)
4,O=C(CSc1nc2ncc(Br)cc2[nH]1)c1cccc([N+](=O)[O-])c1,> 71.5 µM (inactive)
5,CCOC(=O)c1cc2n(c1N)-c1ccccc1C2=O,62.6 µM (inactive)
6,CC(C)CN1CCN(Cc2cccn2-c2ccc(Cl)cn2)CC1CCO (stereo unspecified),> 71.5 µM (inactive)
7,CCN1C(=O)/C(=C/N2CCc3ccccc32)SC1=S,10.1 µM (inactive)
8,O=C(Nc1ccc(Cl)c(Cl)c1)Nc1ccc([N+](=O)[O-])cn1,> 71.5 µM (inactive)
9,COc1ccc(N=C2NC(=O)S/C2=C\c2ccc(N(C)C)cc2)cc1,5.67 µM (active)
10,O=C(O)c1ncc(-c2ccccc2)cn1,> 71.5 µM (inactive)
11,N#CC1=C(N)Oc2ccc3ccc(O)cc3c2C1c1ccsc1 (stereo unspecified),65.8 µM (inactive)
12,Cc1ccc(NC(=O)CN(C)c2ccc(S(=O)(=O)N3CCCC3)cn2)cc1,> 71.5 µM (inactive)
13,Cc1ccnc2nc(C(=O)OCC(=O)NCCc3ccccc3)nn12,> 71.5 µM (inactive)
14,CCOC(=O)c1sc2nc(C)nc(SCC(=O)NC3CCS(=O)(=O)C3)c2c1C (stereo unspecified),> 71.5 µM (inactive)
15,COc1cc(N2CCCC2)c(OC)cc1/C=C1/NC(=S)NC1=O,4.35 µM (active)
16,CCOC(=O)c1sc(N)c(C#N)c1COC(=O)CNC(=O)c1cc(OC)c(OC)c(OC)c1,49.3 µM (inactive)
17,CCOC(=O)c1sc(-c2ccc(F)cc2)cc1NC(=O)Nc1ccccc1OC,> 71.4 µM (inactive)
18,CCN(CC)CCN1C(=O)c2cccc3cc(N)cc(c23)C1=O,49.2 µM (inactive)
